Source: PubChem
WT yeast gro inh = growth inhibition of WT strain, primary screen, mitochondrial fusion inhibitor project, WT and mutant strains, chemical genetic | 190,000 compounds, 2.1% hits | AID 1362, 2008 | mitochondrial fusion phenotypic screen | inhibition, % at 10 µM; in the data active means inhibition above about 58%; tested in S. cerevisiae
Calpain2 inh = inhibitors of pig calpain II, primary screen, biochemical, fluorogenic peptide substrate, 1536-well; purified calpain II, 30 min; AID 1236, 2008; inhibition, % at 16 µM; 220,000 compounds, 0.37% hits;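 active means inhibition above about 50%, limit read from the data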
L major viab = Leishmania major promastigote growth inhibition, primary screen; Leishmania major promastigotes, resazurin fluorescence viability; inhibition, % at 10 µM; 200,000 compounds, 9% hits; in the data active means inhibition above about 50%;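 further: promastigotes grown with compound for 44 hours at 28 °C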
ROMK mod = ROMK potassium channel modulators, primary screen, cell-based, thallium flux, MLSMR library | B-score at 10 µM | ATP-sensitive inward rectifier potassium channel 1 (Homo sapiens), P48048 | 130,000 compounds, 2% hits | AID 1918, 2009 | Tet-inducible ROMK, thallium flux fluorescence; actives lie on both sides;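 active means signal ratio slope over the read window, or its plate-corrected B-score, at least 3 SD from the plate mean, either direction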;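 further: B-score of the F/F0 ratio slope over 7 to 12 s after thallium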
Cl transport mod = KCC2 cotransporter modulators, thallium flux, primary screen, cell-based, HEK293 KCC2, FluoZin-2 fluorescence, MLSMR. Solute carrier family 12 member 5 (Homo sapiens), Q9H2X9. 190,000 compounds, 2.2% hits. KCC2 cells, thallium flux FluoZin-2 fluorescence. B-score of Tl+ flux slope (higher = more flux/activation; lower = inhibition) at 10 µM. AID 1456, 2008;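 active means thallium flux slope and its plate-corrected score both differing from the plate sample mean at a set confidence after two filtering rounds, in either direction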;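 further: slope of fluorescence scaled to starting intensity during 10 to 20 s after thallium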
Target sequence (Q9H2X9 whole entry, looked up): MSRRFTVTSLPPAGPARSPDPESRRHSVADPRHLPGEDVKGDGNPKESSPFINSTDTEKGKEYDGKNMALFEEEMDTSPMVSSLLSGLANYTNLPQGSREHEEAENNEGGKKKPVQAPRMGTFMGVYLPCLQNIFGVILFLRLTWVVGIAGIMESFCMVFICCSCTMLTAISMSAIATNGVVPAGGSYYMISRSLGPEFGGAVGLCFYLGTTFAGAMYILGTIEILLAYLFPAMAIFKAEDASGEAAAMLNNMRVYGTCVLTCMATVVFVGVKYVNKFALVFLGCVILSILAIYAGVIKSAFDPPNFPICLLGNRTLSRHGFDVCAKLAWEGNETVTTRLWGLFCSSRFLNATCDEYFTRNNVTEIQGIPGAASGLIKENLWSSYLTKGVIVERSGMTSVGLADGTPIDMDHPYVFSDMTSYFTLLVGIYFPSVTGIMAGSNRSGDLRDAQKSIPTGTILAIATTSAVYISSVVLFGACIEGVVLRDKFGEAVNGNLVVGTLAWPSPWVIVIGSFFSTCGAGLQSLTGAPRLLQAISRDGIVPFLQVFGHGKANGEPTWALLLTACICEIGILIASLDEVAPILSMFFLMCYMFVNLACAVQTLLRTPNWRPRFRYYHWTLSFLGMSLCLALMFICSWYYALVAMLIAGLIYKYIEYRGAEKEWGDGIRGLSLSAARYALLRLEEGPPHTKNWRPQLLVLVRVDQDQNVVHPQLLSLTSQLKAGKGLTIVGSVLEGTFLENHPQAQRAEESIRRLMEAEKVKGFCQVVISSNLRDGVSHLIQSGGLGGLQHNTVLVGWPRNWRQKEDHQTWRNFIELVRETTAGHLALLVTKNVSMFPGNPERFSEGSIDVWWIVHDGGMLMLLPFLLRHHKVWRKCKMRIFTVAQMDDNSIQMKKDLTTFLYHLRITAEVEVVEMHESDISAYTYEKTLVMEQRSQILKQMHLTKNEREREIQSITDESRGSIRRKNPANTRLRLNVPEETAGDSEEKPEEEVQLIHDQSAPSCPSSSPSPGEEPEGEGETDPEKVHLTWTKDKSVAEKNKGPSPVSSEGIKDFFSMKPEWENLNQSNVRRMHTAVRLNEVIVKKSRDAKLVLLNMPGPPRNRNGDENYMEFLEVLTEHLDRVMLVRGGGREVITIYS
An asterisk follows results filed as active. Sampled rows, rich in hits. Any-hit rate of the full collection: about 12%.

What do the screens show for `CCOc1ccc(NC(=O)CSc2nc3nc4c(cc3c(=O)n2CC)COC(C)(C)C4)cc1`?
Calpain2 inh: -25.5; Cl transport mod: -0.488

What do the screens show for `CCN(CC(=O)NCc1ccc(F)cc1)C(=O)COc1ccc2ccccc2c1`?
WT yeast gro inh: 20.7; Calpain2 inh: 5.2; L major viab: 3.9; Cl transport mod: -0.927

How did COc1ccc(N(C(=O)Cn2nnc(-c3ccccc3F)n2)C(C(=O)NCC2CCCO2)c2ccc(Cl)cc2)cc1 (stereo not drawn) do in these assays?
WT yeast gro inh: -2.0; Calpain2 inh: 67.3*; L major viab: -6.0; Cl transport mod: -0.152

Results for CCOC(=O)c1c(C)oc2c1c(CN1CCN(CCO)CC1)c(O)c1ccccc12 ?
WT yeast gro inh: 58.6*; Calpain2 inh: -9.5; L major viab: 8.8; ROMK mod: 0.29; Cl transport mod: 0.205

How did CN1CCN(/N=C/c2c3ccccc3c(Cl)c3ccccc23)CC1 do in these assays?
WT yeast gro inh: 96.3; Calpain2 inh: -17.8; L major viab: 65.8*; ROMK mod: 0.385; Cl transport mod: 0.228

How did COC(=O)c1ccc(Cl)c(S(=O)(=O)N2CCCC2)c1 do in these assays?
WT yeast gro inh: 3.2; Calpain2 inh: -1.2; L major viab: -2.6; ROMK mod: 1.16; Cl transport mod: 0.635

How did O=C(CSC1=Nc2ccccc2C2CC=NN12)Nc1ccc2c(c1)OCO2 (stereo not drawn) do in these assays?
WT yeast gro inh: 29.3; Calpain2 inh: 26.4; L major viab: 54.6*; ROMK mod: -1.13; Cl transport mod: -0.3

How did Cc1ccc(CSCCNC(=O)CN(c2ccccc2)S(C)(=O)=O)cc1 do in these assays?
WT yeast gro inh: -1.2; Calpain2 inh: -14.0; L major viab: -2.5; ROMK mod: -0.106; Cl transport mod: -0.64

Results for Cc1c(Cl)cccc1Nc1nc(N)nc(CN2CCCCCC2)n1 ?
WT yeast gro inh: -4.3; Calpain2 inh: 25.6; L major viab: 81.3*; ROMK mod: -0.727

What do the screens show for `O=C(CSc1cccc[n+]1[O-])Nc1ccc(C(F)(F)F)cc1[N+](=O)[O-]`?
WT yeast gro inh: -1.2; Calpain2 inh: 37.4; L major viab: -4.0; ROMK mod: -0.0998; Cl transport mod: 1.24

Results for CCOc1ccc(N2C(=O)CC(Sc3nnnn3-c3ccccc3)C2=O)cc1 (stereo not drawn) ?
WT yeast gro inh: 58.9*; Calpain2 inh: 15.7; L major viab: 0.6; ROMK mod: -0.256; Cl transport mod: 0.228

Results for CCC(CC)C(=O)Nc1ccc(Sc2ccc([N+](=O)[O-])cc2)cc1 ?
WT yeast gro inh: 36.2; Calpain2 inh: 32.7; L major viab: 7.9; Cl transport mod: 0.649

Results for NNc1nc(N)c2c(n1)-c1ccccc1CC21CCCC1 ?
WT yeast gro inh: -1.8; Calpain2 inh: -44.0; L major viab: 100.4*; Cl transport mod: 0.0438

What do the screens show for `CN(C(=S)Nc1ccc(SC(F)F)cc1)c1ccc(O)cc1`?
WT yeast gro inh: 86.8*; Calpain2 inh: 27.5; L major viab: 0.4; Cl transport mod: 0.661

What do the screens show for `COc1ccc(N2C(=O)C3CCCCC3C2=O)cc1NC(=O)c1ccccc1` (stereo not drawn)?
WT yeast gro inh: -9.6; Calpain2 inh: -8.9; L major viab: -5.9; ROMK mod: 0.303; Cl transport mod: -0.0163

How did Clc1ccccc1CN(Cc1ccccc1)C(c1cccs1)c1nnnn1C1CCCC1 (stereo not drawn) do in these assays?
WT yeast gro inh: -4.4; Calpain2 inh: 24.2; L major viab: 59.9*; ROMK mod: -0.278; Cl transport mod: 0.471

Results for Brc1ccc(CSc2nnc(Cc3c[nH]c4ccccc34)o2)cc1 ?
WT yeast gro inh: 68.3*; Calpain2 inh: 69.5*; L major viab: -1.4; Cl transport mod: 0.597

How did CCN(CC)S(=O)(=O)c1ccc(C)c(NC(=O)COC(=O)[C@@H]2CCCN2C(=O)c2cccs2)c1 do in these assays?
WT yeast gro inh: -6.8; Calpain2 inh: 13.2; L major viab: 3.8; ROMK mod: 1.27; Cl transport mod: -1.52

Results for COCCn1c(SCC(=O)Nc2cccc(C)c2)nnc1C(C)C ?
WT yeast gro inh: 11.2; Calpain2 inh: -32.6; L major viab: 91.3*

How did Oc1c(CN2CCCCC2)cc(Br)c2cccnc12 do in these assays?
WT yeast gro inh: 42.0; Calpain2 inh: -33.9; L major viab: 100.5*; ROMK mod: 0.265

What do the screens show for `CCN(CC)c1ccc([N+](=O)[O-])cc1C(=O)N1CCOCC1`?
WT yeast gro inh: -4.5; Calpain2 inh: 8.0; L major viab: 3.9; ROMK mod: 0.273; Cl transport mod: 1.56

What do the screens show for `Cc1ccc(/C=C/C(=O)O)cc1S(=O)(=O)N(CCO)CCO`?
WT yeast gro inh: -8.1; Calpain2 inh: 26.2; L major viab: -1.2; ROMK mod: 1.25; Cl transport mod: -0.0375

What do the screens show for `COCCNC(=O)C(c1ccccc1F)N(C(=O)C(=O)NC1CCCC1)C1CCCCC1` (stereo not drawn)?
WT yeast gro inh: -14.2; Calpain2 inh: -15.5; L major viab: 0.0; ROMK mod: -1.29; Cl transport mod: 0.676

How did CCn1c(SCC(=O)c2cc(C)n(-c3ccc(C(=O)OC)cc3)c2C)nnc1-c1cccnc1 do in these assays?
WT yeast gro inh: -20.6; Calpain2 inh: 10.0; L major viab: 70.9*; Cl transport mod: -0.399

Results for O=C(COc1ccc(Cl)cc1)NCc1nnc(SCC(=O)N2CCCCCC2)o1 ?
WT yeast gro inh: 5.8; Calpain2 inh: -21.8; L major viab: -5.2; ROMK mod: -0.478; Cl transport mod: -0.337

Results for CCOc1ccc(NS(=O)(=O)c2cnc(Cl)c(Cl)c2)cc1 ?
WT yeast gro inh: 71.0*; Calpain2 inh: 19.1; L major viab: -1.9; ROMK mod: -0.0135; Cl transport mod: -0.649

Results for Cc1nonc1C1CCCN1Cc1cn[nH]c1-c1ccc(-c2ccccc2)cc1 (stereo not drawn) ?
WT yeast gro inh: 58.5*; Calpain2 inh: 10.6; L major viab: 38.9; ROMK mod: 0.4; Cl transport mod: 0.0658

What do the screens show for `O=C(NCC(c1cccnc1)N1CCN(c2ccccc2F)CC1)c1ccco1` (stereo not drawn)?
WT yeast gro inh: -1.0; Calpain2 inh: -23.0; L major viab: 89.0*

How did Cc1cc(Br)cn2cc(C(=O)O)nc12 do in these assays?
WT yeast gro inh: -5.7; Calpain2 inh: 6.8; L major viab: 2.6; ROMK mod: -0.337; Cl transport mod: 0.923

What do the screens show for `CC(C)(C)OC(=O)N/N=C/c1cc(N=Nc2ccccc2)ccc1O`?
WT yeast gro inh: 13.7; Calpain2 inh: 2.0; L major viab: -0.8; Cl transport mod: -0.16

Results for O=C(/C=C/c1ccc(Br)o1)NCc1ccccc1 ?
WT yeast gro inh: 10.5; Calpain2 inh: -43.6; L major viab: -4.0; ROMK mod: -0.707; Cl transport mod: 0.0382

How did O=C(N/N=C/c1ccc[nH]1)c1ccccc1OCc1ccccc1Cl do in these assays?
WT yeast gro inh: 10.6; Calpain2 inh: 12.7; L major viab: 33.3; ROMK mod: -1.35; Cl transport mod: -1.94

What do the screens show for `CC(C)(C)C(=O)Nc1nnc(-c2ccncc2)o1`?
WT yeast gro inh: -0.9; Calpain2 inh: -25.2; L major viab: 2.1; Cl transport mod: 1.45

Results for CN(C)CCCCOc1ccc(Br)cc1Cl ?
WT yeast gro inh: 11.3; Calpain2 inh: 7.4; L major viab: 95.7*; ROMK mod: -2.36; Cl transport mod: 0.208
